# Results as given in ChEMBL document CHEMBL3988442, “University of Dundee, Small-Polar-MMV Screening Library” (2021).
# For some assays here: Potency and affinity values are given separately.
# Tests used:
# Design in all cases: scale not given: direction of the effect not stated beside the values
# [1] = target: Protein translocase subunit SecA (Escherichia coli (strain K12)) (UniProt P10408); experiment: Assay to Identify E. coli SecA ATPase Inhibitors; type: functional; conditions: 30 µM
# [2] = target: T1, Ubiquitin-activating enzyme e1, putative (Leishmania donovani (strain BPK282A1)) (UniProt E9BSI1); experiment: Leishmania donovani Ubiquitin Activating Enzyme (LdE1); type: functional; conditions: 30 µM
# T1 sequence (whole entry): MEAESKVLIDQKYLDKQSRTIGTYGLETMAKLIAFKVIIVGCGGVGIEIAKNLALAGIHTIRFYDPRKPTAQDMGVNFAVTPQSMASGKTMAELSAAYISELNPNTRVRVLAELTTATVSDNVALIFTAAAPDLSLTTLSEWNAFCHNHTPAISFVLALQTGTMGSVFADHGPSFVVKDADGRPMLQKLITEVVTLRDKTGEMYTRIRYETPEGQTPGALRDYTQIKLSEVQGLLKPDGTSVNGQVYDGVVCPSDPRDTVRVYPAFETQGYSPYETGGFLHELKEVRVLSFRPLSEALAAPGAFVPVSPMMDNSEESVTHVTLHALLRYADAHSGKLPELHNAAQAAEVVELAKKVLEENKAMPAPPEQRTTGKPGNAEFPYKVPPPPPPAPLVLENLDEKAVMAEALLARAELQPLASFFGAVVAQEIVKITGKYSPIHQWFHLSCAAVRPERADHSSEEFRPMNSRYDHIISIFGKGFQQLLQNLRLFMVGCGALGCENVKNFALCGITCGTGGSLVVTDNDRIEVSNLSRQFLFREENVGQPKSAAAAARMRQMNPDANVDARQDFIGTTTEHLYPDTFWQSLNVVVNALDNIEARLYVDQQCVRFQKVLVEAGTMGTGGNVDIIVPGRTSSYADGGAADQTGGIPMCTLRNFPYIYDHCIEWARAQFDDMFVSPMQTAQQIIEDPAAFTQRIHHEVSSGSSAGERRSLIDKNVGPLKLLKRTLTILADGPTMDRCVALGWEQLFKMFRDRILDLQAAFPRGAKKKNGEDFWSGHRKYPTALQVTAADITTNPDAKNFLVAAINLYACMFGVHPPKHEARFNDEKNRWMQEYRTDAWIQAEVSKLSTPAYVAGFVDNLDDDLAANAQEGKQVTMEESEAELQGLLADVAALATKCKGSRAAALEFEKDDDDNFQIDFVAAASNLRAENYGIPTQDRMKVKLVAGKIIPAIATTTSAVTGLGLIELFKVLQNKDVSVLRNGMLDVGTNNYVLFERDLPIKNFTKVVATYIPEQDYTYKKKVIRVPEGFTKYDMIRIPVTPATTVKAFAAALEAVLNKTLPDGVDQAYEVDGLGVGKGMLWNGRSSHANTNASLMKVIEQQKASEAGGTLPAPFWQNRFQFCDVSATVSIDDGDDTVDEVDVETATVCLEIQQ
# [3] = target: AMP-activated protein kinase, AMPK (Homo sapiens) (UniProt P54646+O43741+P54619+Q9UGJ0+Q9Y478+Q13131+Q9UGI9); experiment: AMP-dependent Kinase enzyme assay. An in vitro enzyme assay that detects ADP turnover that is directly proportional to AMPK activity. This uses naive AMPK that is activated during the assay with MK-8722; type: functional; conditions: 30 µM
# [4] = target: Sialic acid-binding Ig-like lectin 9 (Homo sapiens) (UniProt Q9Y336); experiment: Hs-Siglec9 ALPHAscreen SOP 20170721; conditions: 10 µM
# Trypanosoma cruzi = experiment: Trypanosoma cruzi phosphomannomutase and mannose-1-phosphate guanylyltransferase assay; type: functional; conditions: 10 µM
# [5] = target: T2, Arginase-2, mitochondrial (Homo sapiens) (UniProt P78540); experiment: in vitro enzyme assay to detect the production of urea directly proportional to the activity of Arginase II; type: functional; conditions: 33.3 µM; further: in the data most compounds retested in dose-response had high values
# T2 sequence (whole entry): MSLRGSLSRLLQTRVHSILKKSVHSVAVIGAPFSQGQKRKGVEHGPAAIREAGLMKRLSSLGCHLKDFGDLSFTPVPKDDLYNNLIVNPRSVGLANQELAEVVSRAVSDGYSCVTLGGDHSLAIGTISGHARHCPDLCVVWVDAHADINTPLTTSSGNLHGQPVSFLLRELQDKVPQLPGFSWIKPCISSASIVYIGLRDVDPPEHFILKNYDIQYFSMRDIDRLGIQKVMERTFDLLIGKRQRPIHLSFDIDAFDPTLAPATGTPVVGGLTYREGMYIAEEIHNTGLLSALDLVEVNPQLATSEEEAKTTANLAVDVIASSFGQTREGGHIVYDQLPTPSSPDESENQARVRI
# [6] = target: T3, Proteasome subunit beta (Trypanosoma cruzi) (UniProt O96673); experiment: Trypanosoma cruzi proteasome chymotrypsin-like activity (TcProtChymo) assay.; further: in the data most compounds retested in dose-response had high values; type: functional; conditions: 9.37 µM
# T3 sequence (whole entry): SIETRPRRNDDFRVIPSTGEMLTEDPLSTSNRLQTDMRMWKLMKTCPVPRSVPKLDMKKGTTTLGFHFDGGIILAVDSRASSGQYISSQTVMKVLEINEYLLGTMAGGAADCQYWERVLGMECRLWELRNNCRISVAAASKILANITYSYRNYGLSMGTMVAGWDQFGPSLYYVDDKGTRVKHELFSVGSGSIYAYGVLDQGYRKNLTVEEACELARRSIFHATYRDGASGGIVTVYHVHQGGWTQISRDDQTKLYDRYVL
# Homo sapiens = organism: Homo sapiens; experiment: To identify inhibition of the IFN signalling (Jak-Stat) pathway via expression of an eGFP reporter gene under the control of an IFN-stimulated response element (ISRE) containing MxA promoter.; type: functional; conditions: 30 µM
# [7] = target: T4, Tyrosyl-tRNA synthetase, putative (Trypanosoma cruzi (strain CL Brener)) (UniProt Q4DSP6); experiment: Trypanosoma cruzi tyrosyl tRNA synthetase (TcYRS) _High Tyrosine SOP; type: functional; conditions: 30 µM; further: in the data most compounds retested in dose-response had high values
# T4 sequence (whole entry): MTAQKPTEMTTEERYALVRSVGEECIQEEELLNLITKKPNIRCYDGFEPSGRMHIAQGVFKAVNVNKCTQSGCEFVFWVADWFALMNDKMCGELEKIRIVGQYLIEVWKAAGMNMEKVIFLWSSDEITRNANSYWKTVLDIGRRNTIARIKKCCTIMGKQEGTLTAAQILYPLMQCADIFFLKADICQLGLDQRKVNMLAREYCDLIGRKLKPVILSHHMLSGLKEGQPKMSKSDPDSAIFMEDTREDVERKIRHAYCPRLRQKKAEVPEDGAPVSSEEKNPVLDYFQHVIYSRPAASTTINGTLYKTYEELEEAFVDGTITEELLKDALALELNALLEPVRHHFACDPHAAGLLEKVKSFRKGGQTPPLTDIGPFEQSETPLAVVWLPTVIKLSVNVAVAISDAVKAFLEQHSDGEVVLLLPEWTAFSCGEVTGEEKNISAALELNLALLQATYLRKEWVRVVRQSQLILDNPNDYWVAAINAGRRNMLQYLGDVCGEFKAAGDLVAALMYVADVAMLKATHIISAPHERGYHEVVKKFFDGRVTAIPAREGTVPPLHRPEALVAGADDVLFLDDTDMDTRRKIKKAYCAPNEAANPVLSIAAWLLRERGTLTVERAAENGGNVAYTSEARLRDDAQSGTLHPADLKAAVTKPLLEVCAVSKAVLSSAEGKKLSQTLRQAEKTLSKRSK
# [8] = target: T4, Tyrosyl-tRNA synthetase, putative (Trypanosoma cruzi (strain CL Brener)); experiment: Trypanosoma cruzi tyrosyl tRNA synthetase (TcYRS) SOP; type: functional; conditions: 30 µM
# [9] = target: Chromo domain-containing protein 1 (Saccharomyces cerevisiae (strain ATCC 204508 / S288c) (Baker's yeast)) (UniProt P32657); experiment: ScCHD-1 Enzyme Inhibition Assay; type: functional; conditions: 30 µM; further: in the data most compounds retested in dose-response had high values
# Chromo domain-containing protein 1 (Saccharomyces cerevisiae (strain ATCC 204508 / S288c) (Baker's yeast)), sequence (P32657 whole entry, the tested form may be a part): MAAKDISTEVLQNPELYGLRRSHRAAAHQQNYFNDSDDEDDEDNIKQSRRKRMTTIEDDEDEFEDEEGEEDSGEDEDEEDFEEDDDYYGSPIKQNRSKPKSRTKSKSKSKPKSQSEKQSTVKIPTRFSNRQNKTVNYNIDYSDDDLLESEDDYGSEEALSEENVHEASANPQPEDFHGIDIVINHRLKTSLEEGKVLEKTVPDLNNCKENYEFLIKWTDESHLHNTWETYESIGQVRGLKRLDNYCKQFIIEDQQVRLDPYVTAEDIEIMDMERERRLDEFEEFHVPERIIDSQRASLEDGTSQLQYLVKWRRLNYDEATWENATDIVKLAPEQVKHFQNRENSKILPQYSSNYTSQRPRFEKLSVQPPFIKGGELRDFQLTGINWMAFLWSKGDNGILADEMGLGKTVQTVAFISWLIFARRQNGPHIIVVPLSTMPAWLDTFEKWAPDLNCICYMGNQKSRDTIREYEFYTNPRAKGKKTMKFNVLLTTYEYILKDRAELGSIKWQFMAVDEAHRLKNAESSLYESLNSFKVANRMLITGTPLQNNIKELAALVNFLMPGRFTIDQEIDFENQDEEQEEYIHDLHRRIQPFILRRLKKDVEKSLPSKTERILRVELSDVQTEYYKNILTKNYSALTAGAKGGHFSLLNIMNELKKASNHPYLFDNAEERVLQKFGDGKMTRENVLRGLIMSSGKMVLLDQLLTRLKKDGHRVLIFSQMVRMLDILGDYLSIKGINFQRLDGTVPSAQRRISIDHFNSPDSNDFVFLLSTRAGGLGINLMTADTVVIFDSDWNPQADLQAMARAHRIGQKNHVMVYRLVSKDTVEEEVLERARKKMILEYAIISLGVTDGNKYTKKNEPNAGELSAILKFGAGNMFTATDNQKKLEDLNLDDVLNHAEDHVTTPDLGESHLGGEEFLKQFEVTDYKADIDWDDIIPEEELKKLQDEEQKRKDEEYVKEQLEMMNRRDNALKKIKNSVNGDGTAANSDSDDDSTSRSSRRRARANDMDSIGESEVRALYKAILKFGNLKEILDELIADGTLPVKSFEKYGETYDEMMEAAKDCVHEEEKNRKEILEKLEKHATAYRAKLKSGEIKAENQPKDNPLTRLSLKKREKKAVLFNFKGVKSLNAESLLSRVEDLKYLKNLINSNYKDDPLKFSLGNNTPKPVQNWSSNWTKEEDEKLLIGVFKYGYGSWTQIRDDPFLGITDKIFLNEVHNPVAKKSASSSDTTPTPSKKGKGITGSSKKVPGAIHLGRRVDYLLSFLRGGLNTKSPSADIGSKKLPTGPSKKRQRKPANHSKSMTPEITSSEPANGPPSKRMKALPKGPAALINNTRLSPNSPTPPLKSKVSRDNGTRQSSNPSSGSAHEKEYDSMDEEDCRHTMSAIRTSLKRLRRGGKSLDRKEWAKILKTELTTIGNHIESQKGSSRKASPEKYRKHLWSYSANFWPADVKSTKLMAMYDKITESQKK
# Protein translocase subunit SecA (Escherichia coli (strain K12)), sequence (P10408 whole entry): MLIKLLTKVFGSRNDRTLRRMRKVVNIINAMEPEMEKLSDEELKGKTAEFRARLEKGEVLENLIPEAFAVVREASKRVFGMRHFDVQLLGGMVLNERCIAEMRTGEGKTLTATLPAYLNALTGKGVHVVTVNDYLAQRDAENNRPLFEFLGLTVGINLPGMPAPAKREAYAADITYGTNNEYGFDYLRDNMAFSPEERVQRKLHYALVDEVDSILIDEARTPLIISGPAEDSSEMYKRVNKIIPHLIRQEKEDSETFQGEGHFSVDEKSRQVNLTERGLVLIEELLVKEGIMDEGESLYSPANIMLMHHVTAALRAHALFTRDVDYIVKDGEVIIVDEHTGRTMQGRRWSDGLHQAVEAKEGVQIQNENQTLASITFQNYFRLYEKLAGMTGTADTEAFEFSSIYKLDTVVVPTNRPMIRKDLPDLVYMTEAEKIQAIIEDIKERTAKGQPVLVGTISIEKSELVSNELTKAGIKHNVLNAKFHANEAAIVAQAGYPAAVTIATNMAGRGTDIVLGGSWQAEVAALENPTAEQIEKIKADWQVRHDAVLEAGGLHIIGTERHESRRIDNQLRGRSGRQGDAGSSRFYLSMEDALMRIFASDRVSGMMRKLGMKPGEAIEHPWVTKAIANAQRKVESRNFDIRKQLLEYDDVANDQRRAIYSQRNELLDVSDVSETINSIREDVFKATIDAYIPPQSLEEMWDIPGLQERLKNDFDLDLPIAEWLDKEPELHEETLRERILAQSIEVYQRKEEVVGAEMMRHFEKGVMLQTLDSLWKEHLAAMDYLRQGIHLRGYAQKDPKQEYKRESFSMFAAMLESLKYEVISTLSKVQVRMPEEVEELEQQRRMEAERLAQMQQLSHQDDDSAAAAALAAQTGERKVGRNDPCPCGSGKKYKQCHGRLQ
# Sialic acid-binding Ig-like lectin 9 (Homo sapiens), sequence (Q9Y336 whole entry): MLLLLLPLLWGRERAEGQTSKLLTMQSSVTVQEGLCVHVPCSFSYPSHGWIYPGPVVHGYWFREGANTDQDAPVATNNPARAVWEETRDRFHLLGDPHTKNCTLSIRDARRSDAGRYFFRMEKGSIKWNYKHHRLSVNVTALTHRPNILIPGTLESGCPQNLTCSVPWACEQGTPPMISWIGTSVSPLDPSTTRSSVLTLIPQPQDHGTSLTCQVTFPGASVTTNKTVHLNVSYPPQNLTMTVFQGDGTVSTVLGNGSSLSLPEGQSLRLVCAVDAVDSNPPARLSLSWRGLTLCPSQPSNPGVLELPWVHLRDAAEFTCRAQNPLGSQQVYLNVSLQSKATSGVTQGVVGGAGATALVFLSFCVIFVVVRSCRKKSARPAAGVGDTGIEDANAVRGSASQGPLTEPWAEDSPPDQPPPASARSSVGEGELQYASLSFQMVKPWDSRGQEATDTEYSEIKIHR
Structure (SMILES),Percent Effect [1] [%],Percent Effect [2] [%],Percent Effect [3] [%],Percent Effect [4] [%],Percent Effect (Trypanosoma cruzi) [%],Percent Effect [5] [%],Percent Effect [6] [%],Percent Effect (Homo sapiens) [%],Percent Effect [7] [%],Percent Effect [8] [%],Percent Effect [9] [%]
Cc1cnn(CC2CCCN2C(=O)Cc2n[nH]c3ccccc23)c1 (configuration not stated),-5.48,10.1,14,7.2,2.17,7.61,-0.0819,10.1,8.37,11.4,-3.88
Fc1ccc(OCc2noc(CN3CCc4cncnc4C3)n2)cc1,-0.114,13.2,-14.5,2.94,2.26,-29.5,18.1,1.44,31.9,21.9,-2.74
Cn1ccnc1CN1CCN(CCOc2ccccc2C#N)CC1,-0.0443,21.1,4.11,-9.14,-3.83,5.4,5.67,18.9,7.39,13.6,-1.99
CCc1nc(CCNC(=O)C2CCOC2)sc1C (configuration not stated),-4.95,8.11,-4.04,10.6,1.76,3.75,5.5,9.42,6.93,8.54,-0.947
CCOc1ncccc1NC(=O)N1CCCCCC1,-4.07,5.41,0.669,8.62,-0.836,-1.29,0.179,13.2,2.97,6.1,1.09
O=C(Cc1ccccn1)N1CCc2nc(-c3cnccn3)nc(O)c2C1,-2.77,12.2,8.84,-3.28,0.593,3.48,12.6,9.22,4.3,9.09,-9.74
COc1cc2nc(C)n(CC(=O)NCCCN(C)C)c(=O)c2cc1OC,-0.823,20,-6.34,-3.21,4.13,-2.99,17.4,12.2,6.35,15.4,-9.62
Cn1ccnc1-c1cccc(NC(=O)NCCN2CCOCC2)c1,-4.99,15.3,-5.8,16.5,4.57,16.3,10.9,9.44,5.26,10.3,-4.33
CN(Cc1ccsc1)C(=O)Nc1ccc(S(C)(=O)=O)nc1,-2.7,22.8,-11.6,-5.34,4.63,-3.04,10.6,5.01,9.36,24.1,-6.57
O=C(NCCOc1cccc(Cl)c1)C1CC(=O)N(CC2CC2)C1 (configuration not stated),-3.05,26.3,6.34,-5.8,6.82,4.32,13.3,-1.81,4.43,25.9,-10.9
COCCCNC(=O)CN(C)C(=O)c1cc(C)ccc1O,-3.14,16.2,-6.15,-4.94,-5.48,-0.924,7,-3.62,3.96,15.8,-7.89
CN1CCCC(Cc2cncc(C(=O)NCC3CC3)c2)C1 (configuration not stated),-4.88,1.35,8.98,0.654,0.79,-2.09,4.68,7.04,5.38,11.7,-7.98
COc1cccc(S(=O)(=O)CCN2CCCCC2)c1,-3.72,8,-7.74,6.82,-5.94,1.56,22,20,2.73,8.64,-9.16
Cn1cc(CN2CCOC3(CCCN(C(=O)c4ccco4)C3)C2)cn1 (configuration not stated),-4.16,13,-1.39,4.5,8.95,-8.28,5.49,1.45,3.23,8.64,-6.46
Cc1ccoc1C(=O)NC1CCN(Cc2cccc3c2OCCO3)CC1,-5.22,16.5,-78.8,6.72,3.38,-5.38,13.9,8.82,13.5,25.3,-24.5
O=C(CN1CCOC(Cn2cccn2)C1)Nc1nncs1 (configuration not stated),-7.55,10.4,-7.65,-17.4,10.3,-4,11.2,13.3,9.52,18.8,-22.6
CN(Cc1ccc(F)cc1)C(=O)CN1CCCC(Cn2cncn2)C1 (configuration not stated),-2.63,2.53,1.84,7.47,3.49,1.52,-6.8,-5.05,7.39,3.8,-2.65
Cc1csc([C@@H]2C[C@@H]3CCN(Cc4cnn(C)c4)C[C@H]3O2)n1,-5.44,2.6,-0.433,1.83,-0.0983,-5.52,3.33,-23.4,1.07,1.24,-4
Cc1nc(CNCC2CCCN2c2cccnn2)cs1 (configuration not stated),-2.04,-2.63,1.93,0.202,-3.38,6.51,-1.84,14.7,2.45,0,4.5
CCn1cc(CN2CCCN(C(=O)C3=NN(C)C(=O)CC3)CC2)cn1,0.989,18.2,0.0374,-13.6,-0.686,6.11,13.7,29.5,5.71,0,-17.5
Cc1[nH]ccc1C(=O)N1CCC(c2nnc(Cn3cccn3)n2C)CC1,-2.68,2.74,-3.04,10.2,2.98,1.6,6.42,-10.2,5.21,13.6,1.58
O=C(O)c1cc(S(=O)(=O)Nc2ccc(Cl)cc2)cc2c1OCCO2,-4.18,-8.86,4.72,2.13,-2.97,4.09,8.75,-2.12,-18.8,-15.2,-21.4
